Compounds with a hit are over-represented: about 3.5% of the library has one in this group of screens.
Mcl1-Noxa inh: Mcl-1/Noxa interaction inhibition; Q07820; TR-FRET Mcl-1/Noxa peptide binding, 2 h; inhibition, % at 21.7 µM; 220,000 compounds, 1.5% hits; AID 1022;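 active = compounds that cut the protein-peptide binding signal by more than 50% relative to plate controls in a single-dose test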;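 note: His-tagged Mcl-1 with rhodamine Noxa BH3 peptide and terbium anti-His antibody; 0% = Mcl-1 plus Noxa peptide wells and 100% = peptide-only wells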
eIF4E 4G PPI: inhibitors of eIF4E and eIF4G interaction in translation initiation; 220,000 compounds, 0.37% hits; TR-FRET eIF4E-eIF4GI(517-606) binding, 2 h; P63073+Q04637; inhibition, % at 21.7 µM;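 active = inhibition above about 30%, limit read from the data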;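 note: 0% = full FRET control wells and 100% = background wells lacking eIF4GI fragment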
Hck Nef HTS: human Hck-Nef kinase inhibition; Recombinant Hck-YEEI plus Nef, Z-Lyte FRET kinase assay; 220,000 compounds, 0.68% hits; inhibition, % at 20 µM; P08631;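 active = Hck-Nef kinase inhibition above about 50%, limit read from the data; inactive = inhibition below that limit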;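 note: 0% = DMSO with Hck plus Nef and 100% = Hck alone without Nef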
Target sequence (P08631 whole entry, looked up): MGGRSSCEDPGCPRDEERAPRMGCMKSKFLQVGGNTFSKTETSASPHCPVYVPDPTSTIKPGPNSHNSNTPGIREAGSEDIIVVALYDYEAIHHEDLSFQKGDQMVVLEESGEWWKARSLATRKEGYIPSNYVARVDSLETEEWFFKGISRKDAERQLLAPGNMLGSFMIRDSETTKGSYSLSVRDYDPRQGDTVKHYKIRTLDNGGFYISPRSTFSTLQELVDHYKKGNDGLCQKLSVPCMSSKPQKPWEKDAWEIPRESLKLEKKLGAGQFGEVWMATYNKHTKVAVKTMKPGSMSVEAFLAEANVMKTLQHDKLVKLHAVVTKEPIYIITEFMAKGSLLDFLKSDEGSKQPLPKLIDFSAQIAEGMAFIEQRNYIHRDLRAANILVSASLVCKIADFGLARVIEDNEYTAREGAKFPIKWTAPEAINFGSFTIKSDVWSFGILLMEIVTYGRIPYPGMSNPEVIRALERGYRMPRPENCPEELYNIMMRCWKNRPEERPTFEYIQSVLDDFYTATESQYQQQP
Bim-Mcl-1: inhibitors of Bim-Mcl-1 interaction, human; Q07820; Bead-based flow cytometry, Bim peptide-Mcl-1 binding; inhibition, % at 10 µM; 190,000 compounds, 0.1% hits; in the data active = inhibition above about 40%;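 note: 0% = no compound tracer wells and 100% = peptide blocker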
14-3-3 Bad inh: disrupts binding of bovine 14-3-3 zeta to phospho-Bad peptide; P63103; TR-FRET 14-3-3zeta/Dy647-pBad peptide displacement, 1 h; inhibition, % at 21.7 µM; 220,000 compounds, 0.71% hits;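 active = inhibition above about 70%, limit read from the data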;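 note: 0% = full 14-3-3 plus peptide FRET controls and 100% = background without 14-3-3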
Mcl1-Bid inh: Mcl-1/Bid interaction inhibition | Q07820 | TR-FRET Mcl-1/Bid-Dy647 peptide binding, 1536-well | inhibition, % at 21.7 µM | 220,000 compounds, 0.97% hits | AID 1021;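 active = compounds that cut the binding signal by more than half at the single screening dose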;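 note: His-tagged Mcl-1 with europium anti-His antibody binding Bid BH3 peptide; 0% = Mcl-1 plus peptide wells and 100% = peptide-only wells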
Numbers without * were called inactive; [ ] = remark or other dose.

Results for CCNc1nc(NCc2ccccc2)nc(SCC(=O)Nc2ccccc2)n1 ?
Mcl1-Noxa inh: 9.6; eIF4E 4G PPI: 1.6; Hck Nef HTS: -0.2; Bim-Mcl-1: -5.0; 14-3-3 Bad inh: 13.1; Mcl1-Bid inh: 53.1*

What do the screens show for `Cc1ccc(NC(=O)C2(c3ccccc3)CCOCC2)c([N+](=O)[O-])c1`?
Mcl1-Noxa inh: 8.7; eIF4E 4G PPI: 10.5; Hck Nef HTS: 5.6; Bim-Mcl-1: -2.0; 14-3-3 Bad inh: 24.4; Mcl1-Bid inh: -25.6

Results for O=S(=O)(Nc1ccc(N=Nc2ccc(O)c3ccccc23)cc1)c1ccccc1 ?
Mcl1-Noxa inh: 58.8*; eIF4E 4G PPI: -1.2; Hck Nef HTS: 0.7; Bim-Mcl-1: 1.0; 14-3-3 Bad inh: -13.0; Mcl1-Bid inh: -29.2

How did COc1ccc(CNC(=O)CSc2nnc3c(Cl)cc(C(F)(F)F)cn23)cc1OC do in these assays?
Mcl1-Noxa inh: 3.0; eIF4E 4G PPI: 0.5; Hck Nef HTS: 2.3; Bim-Mcl-1: -9.0; 14-3-3 Bad inh: -3.1; Mcl1-Bid inh: -52.8

Results for Cc1ccc2nc(/C(C#N)=C\c3ccc(Oc4ccc(C(F)(F)F)cc4[N+](=O)[O-])cc3)[nH]c2c1 ?
Mcl1-Noxa inh: 51.4*; eIF4E 4G PPI: 7.6; Hck Nef HTS: 9.6; Bim-Mcl-1: -3.0; 14-3-3 Bad inh: -5.9; Mcl1-Bid inh: -27.7

Results for Clc1ccc(OCCCn2cncn2)cc1Cl ?
Mcl1-Noxa inh: 27.0; eIF4E 4G PPI: 93.0*[fluorescence artefact?]; Hck Nef HTS: -0.7; Bim-Mcl-1: -1.0; 14-3-3 Bad inh: 85.9*; Mcl1-Bid inh: 55.6*

What do the screens show for `Cc1cccc(OCc2nc(C#N)c(NCc3ccc4c(c3)OCO4)o2)c1`?
Mcl1-Noxa inh: 8.0; eIF4E 4G PPI: -10.9; Hck Nef HTS: 0.4; Bim-Mcl-1: 0.0; 14-3-3 Bad inh: -10.8; Mcl1-Bid inh: 82.9*

What do the screens show for `COC(=O)/C(=N/Nc1ccccc1)N1CCCc2ccccc21`?
Mcl1-Noxa inh: 18.7; eIF4E 4G PPI: 2.0; Hck Nef HTS: 1.4; Bim-Mcl-1: -2.0; 14-3-3 Bad inh: -6.0; Mcl1-Bid inh: 94.7*

What do the screens show for `COc1cc([N+](=O)[O-])c2ncsc2c1`?
Mcl1-Noxa inh: 11.5; eIF4E 4G PPI: 10.8; Hck Nef HTS: 6.8; Bim-Mcl-1: -9.0; 14-3-3 Bad inh: 8.8; Mcl1-Bid inh: 8.7

Results for COc1cc(C(=O)Oc2cccc(C)c2)cc(OC)c1OC ?
Mcl1-Noxa inh: -8.5; eIF4E 4G PPI: 1.3; Hck Nef HTS: 0.7; Bim-Mcl-1: -5.0; 14-3-3 Bad inh: 0.8; Mcl1-Bid inh: -14.6

How did Cc1sc2ncnc(NCCN3CCOCC3)c2c1C do in these assays?
Mcl1-Noxa inh: 17.1; eIF4E 4G PPI: -1.4; Hck Nef HTS: -10.5; Bim-Mcl-1: -5.0; 14-3-3 Bad inh: 15.3; Mcl1-Bid inh: 54.7*

What do the screens show for `COc1ccc(Nc2nc(N)c([N+](=O)[O-])c(NCc3ccccc3)n2)cc1`?
Mcl1-Noxa inh: 51.2*; eIF4E 4G PPI: -4.9; Hck Nef HTS: -1.4; 14-3-3 Bad inh: -5.4; Mcl1-Bid inh: 29.4

Results for O=C(O)c1cccc(NC(=O)C2CC(=O)N(Cc3ccccc3)C2)c1 (stereo unspecified) ?
Mcl1-Noxa inh: 12.4; eIF4E 4G PPI: -5.2; Hck Nef HTS: -0.6; Bim-Mcl-1: -2.0; 14-3-3 Bad inh: 76.5*; Mcl1-Bid inh: -6.9

How did CCOC(=O)c1c(NC(=O)CSc2nnc(C)s2)sc2c1CCN(C)C2 do in these assays?
Mcl1-Noxa inh: 68.4*; eIF4E 4G PPI: -1.3; Hck Nef HTS: 6.1; Bim-Mcl-1: 0.0; 14-3-3 Bad inh: 38.8; Mcl1-Bid inh: 18.5

What do the screens show for `O=C(NCCN1C(=O)S/C(=C\c2ccc(Cl)c(Cl)c2)C1=O)C1COc2ccccc2O1` (stereo unspecified)?
Mcl1-Noxa inh: -5.3; eIF4E 4G PPI: 3.1; Hck Nef HTS: 16.9; Bim-Mcl-1: 0.0; 14-3-3 Bad inh: -10.9; Mcl1-Bid inh: -42.8

Results for O=C1c2ccccc2-c2onc3ccc(NCc4ccco4)c1c23 ?
Mcl1-Noxa inh: 9.4; eIF4E 4G PPI: 3.5; Hck Nef HTS: 24.5; Bim-Mcl-1: 35.0; 14-3-3 Bad inh: -5.0; Mcl1-Bid inh: 56.9*

How did COc1ccc(CCC(C)Nc2cccc(F)c2)cc1 (stereo unspecified) do in these assays?
Mcl1-Noxa inh: 32.6; eIF4E 4G PPI: 3.2; Hck Nef HTS: -1.2; Bim-Mcl-1: -3.0; 14-3-3 Bad inh: 86.2*; Mcl1-Bid inh: 3.4

Compound activity (PubChem BioAssay)
